From PubChem BioAssay (NCI)
Compounds without any hit were thinned out: in the full panel of roughly 79,000, 15% have a hit. No stated cut-off is given here; in the data, active means growth inhibition above about 70%; inactive means the rest. Where a SMILES comes first, the peptide text is derived from it.

Legend:
[1] = NCI Yeast Anticancer Drug Screen. Data for the rad50 strain (AID 155);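 further: 0% = growth of vehicle-only cultures of the same strain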; details: S. cerevisiae rad50 strain growth inhibition; at 50.0 µM; stronger effect = higher value
Summary of the method: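 Yeast carrying a defined DNA repair defect were exposed to test compounds, and growth was compared with vehicle-treated controls to give percent inhibition.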

[2] = NCI Yeast Anticancer Drug Screen. Data for the mec2-1 strain (AID 157); details: S. cerevisiae mec2-1 strain, at 50.0 µM, stronger effect = higher value
Summary of the method: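 Using mec2-1 yeast: add compound, measure growth, express inhibition versus vehicle-treated cultures.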

[3] = NCI Yeast Anticancer Drug Screen. Data for the sgs1 mgt1 strain (AID 161);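 further: 0% = growth of cultures given vehicle only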; details: S. cerevisiae sgs1 mgt1 strain, at 50.0 µM, stronger effect = higher value
Summary of the method: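 Growth of a repair-deficient yeast mutant was monitored after compound treatment and expressed as inhibition relative to vehicle-treated cultures.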

[4] = NCI Yeast Anticancer Drug Screen. Data for the cln2 rad14 strain (AID 165);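 further: 0% = growth equal to vehicle treated cultures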; details: S. cerevisiae cln2 rad14 strain, at 50.0 µM, stronger effect = higher value
Summary of the method: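 Yeast strain cln2 rad14, bearing defects in cell cycle control and DNA repair, serves as the test system; values reflect growth inhibition compared with vehicle.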

[5] = NCI Yeast Anticancer Drug Screen. Data for the bub3 strain (AID 167); details: S. cerevisiae bub3 mutant strain, at 50.0 µM, stronger effect = higher value
Summary of the method: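 Compounds were applied to a genetically altered yeast strain carrying a cell-cycle control defect. Growth inhibition was scored against vehicle-treated controls.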

[6] = NCI Yeast Anticancer Drug Screen. Data for the mlh1 rad18 strain (AID 175); details: S. cerevisiae mlh1 rad18 strain growth inhibition; at 50.0 µM; stronger effect = higher value
Summary of the method: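 Steps: expose repair-defective yeast to compound; measure growth; express inhibition against vehicle-treated controls.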

Measured: growth inhibition

CC(C)=NNC(=O)c1n[nH]c(C)c1N=NN(C)C
inactive: [1] 12.5% | [2] -23.4% | [3] 6.5% | [4] -0.65% | [5] -9.4% | [6] 20.5%

COc1cc(C(=O)Oc2c(C#N)sc3c2c(=O)n(-c2ccccc2)c(=S)n3-c2ccccc2)cc(OC)c1OC
inactive: [1] 22.8% | [2] 3.2% | [3] 12.1% | [4] 10.2% | [5] 21.9% | [6] 20.5%

CCOc1cc2c(cc1O)/C(=N\O)C[C@@H]1[C@@H]2CC[C@]2(C)[C@@H](O)CC[C@@H]12
inactive: [1] 31.6% | [2] 13% | [3] 57.2% | [4] 20.6% | [5] 24.2% | [6] -9.15%

COC(=O)/C=C/CCBr
inactive: [1] -13% | [2] -22.1% | [3] -17.6% | [4] -39.1% | [5] -5.2% | [6] -11.5%

CC(C)(CO)N1CCN(C(=S)Nc2ccccc2)CC1
inactive: [1] 17.9% | [2] -2.6% | [3] -0.3% | [4] -1.9% | [5] -10.8% | [6] 17.8%

OC(C#Cc1ccccc1)(C#Cc1ccccc1)/C=C/c1ccccc1
inactive: [1] 17.1% | [2] -5% | [3] -5.85% | [4] -7.95% | [5] -9.15% | [6] 11.5%

CC(C)CC(N)C(=O)NC(C)C(=O)NC(CC(C)C)C(=O)O (stereo not drawn) (H-Leu-Ala-Leu-OH; configuration not given here)
inactive: [1] 5.95% | [2] 21.4% | [3] 10.9% | [4] 1.9% | [5] 0.5% | [6] -3.1%

CCCCN(CCCC)CCNC(c1ccc(Cl)cc1)c1ccc(OC)cc1 (stereo unspecified)
inactive: [1] 14.5% | [2] 4.3% | [3] 4.45% | [4] -7.85% | [5] 8.35% | [6] 33.4%

O=C1c2ccccc2-c2ccc([N+](=O)[O-])cc21
inactive: [1] 35.6% | [2] 5.8% | [3] -0.3% | [4] 8.65% | [5] -1.3% | [6] -2.85%

Cc1ccccc1NS(=O)(=O)c1c(N)ncn1C
inactive: [1] -5.2% | [2] 3.55% | [3] -0.9% | [4] -29.3% | [5] -0.65% | [6] 5.25%

Cc1cc(S(=O)(=O)Nc2n[nH]c(Nc3ccccc3)n2)c(SSc2cc(Cl)c(C)cc2S(=O)(=O)Nc2n[nH]c(Nc3ccccc3)n2)cc1Cl
inactive: [1] 12.2% | [2] 37.8% | [3] 4.95% | [4] 11.9% | [5] 12% | [6] 18.2%

Cc1ncc([N+](=O)[O-])n1CCNC(=O)CCCCn1ccnc1[N+](=O)[O-]
inactive: [1] 5% | [2] -3.75% | [3] -8.6% | [4] 15.1% | [5] 7.15% | [6] -45%

OCC12CCCC(OC1)O2 (stereo unspecified)
inactive: [1] -8.6% | [2] -14.7% | [3] -25.9% | [4] 0.2% | [5] 13.8% | [6] -4.65%

COc1ccc(-c2c3c([nH]c(=S)c2C#N)CCC3)cc1
inactive: [1] 8.65% | [2] 4.5% | [3] 33% | [4] 22.7% | [5] 28.7% | [6] 34.4%

O=C(Nc1ccccc1)Nc1ccc2ccccc2c1
inactive: [1] -7.75% | [2] -0.2% | [3] 2.1% | [4] -22.2% | [5] 12.9% | [6] -10.9%

Nc1nc(N)c2ncn(Cc3c(Cl)cccc3Cl)c2n1
inactive: [1] -3.75% | [2] -3.95% | [3] 1.9% | [4] 6.8% | [5] 4.15% | [6] -9.65%

O=C(O)c1ccc2c(c1C(=O)O)C(=O)OC2(c1ccc(O)cc1)c1ccc(O)cc1
inactive: [1] -14.8% | [2] 11.7% | [3] -21.6% | [4] -21.8% | [5] -10.9% | [6] 4.85%

Brc1ccc(-c2ccc(-c3ccc(Br)cc3)s2)cc1
inactive: [1] 30.4% | [2] 13.8% | [3] 36.5% | [4] 19.8% | [5] -1.55% | [6] 4%

CN(C(=O)C12C3C4C5C3C1(C(=O)O)C5C42)C(C)(C)C (stereo unspecified)
inactive: [1] 35.4% | [2] 12.2% | [3] 0.85% | [4] 18.8% | [5] 28.1% | [6] 25.9%

Cc1c2ccn3c(=O)c4ccccc4cc3c2c(C)c2c1[nH]c1ccccc12
inactive: [1] 56.1% | [2] 15.2% | [3] 9.45% | [4] 16.7% | [5] 21.8% | [6] 26.6%

COC(=O)C1C(C(=O)OC)C2(C)C(=O)C1(C)C(c1ccccc1)=C2c1ccccc1 (stereo unspecified)
inactive: [1] -0.7% | [2] 2.55% | [3] -5.4% | [4] -12.3% | [5] 1.15% | [6] 5.15%
